Results as given in PubChem BioAssay (NCATS).
Inconclusive results are not listed. Active and inactive are the calls of the source. Calls come from the whole dose curve; as a rule, active = well fitted activation curve with a large enough effect in the main read-out, with a control signal flat (not every such curve was filed as active); inconclusive = small, poorly fitted or top-dose-only effect, or effect the other way, or a change in a side signal; inactive = flat fitted curve, though single readings scatter.

What follows are compounds tested against 3',5'-cyclic-AMP phosphodiesterase 4B (Homo sapiens) (UniProt Q07343) (assay: qHTS Assay for Inhibitors of PDE-IV (AID 607)). Settings: HEK293 ACTOne CNG channel cells, membrane potential fluorescence; series mostly up to 22.9 µM.
How it was run: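 HEK293 ACTOne cells with CNG channel (1000/well), endogenous PDE4; membrane potential dye, compounds up to 22.9 uM final. Fluorescence Ex 535/Em 590; RO 20-1724 (100 uM final) as reference.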

Chain of 3',5'-cyclic-AMP phosphodiesterase 4B (Homo sapiens) (Q07343 whole entry, looked up): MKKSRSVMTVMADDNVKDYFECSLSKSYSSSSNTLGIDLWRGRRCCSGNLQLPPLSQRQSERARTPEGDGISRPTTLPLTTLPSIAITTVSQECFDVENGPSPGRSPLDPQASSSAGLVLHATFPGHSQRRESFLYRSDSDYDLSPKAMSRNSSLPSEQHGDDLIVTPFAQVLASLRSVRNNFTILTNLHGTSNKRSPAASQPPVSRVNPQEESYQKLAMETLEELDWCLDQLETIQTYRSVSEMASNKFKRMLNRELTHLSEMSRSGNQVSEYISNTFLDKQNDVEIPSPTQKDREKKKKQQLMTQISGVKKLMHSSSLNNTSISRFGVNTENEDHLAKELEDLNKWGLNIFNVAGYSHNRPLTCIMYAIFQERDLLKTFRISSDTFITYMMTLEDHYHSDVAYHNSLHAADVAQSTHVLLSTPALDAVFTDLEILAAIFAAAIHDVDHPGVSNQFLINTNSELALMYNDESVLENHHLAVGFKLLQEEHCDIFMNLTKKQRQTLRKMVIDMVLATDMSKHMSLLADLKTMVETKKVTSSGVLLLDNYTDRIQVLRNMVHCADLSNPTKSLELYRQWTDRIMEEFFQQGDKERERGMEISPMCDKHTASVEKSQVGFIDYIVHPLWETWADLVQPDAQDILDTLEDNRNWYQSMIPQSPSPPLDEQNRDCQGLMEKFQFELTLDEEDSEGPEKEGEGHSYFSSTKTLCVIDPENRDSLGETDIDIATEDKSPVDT

Potency, inactive:
COc1ccc(COC2OC[C@]3(C)[C@H]4C5=C(CN3C(=O)OC(C)(C)C)[C@H](C)C(CO)C(CO)C5CC[C@@H]24)cc1 (stereo not given in full)
CC1(C)C(=O)C(c2ccccc2)=C2CN3C(=O)N(CCc4ccccc4)C(=O)C3(Cc3ccc(C(F)(F)F)cc3)C=C21 (stereo not given)
CC(C)[C@@H](CC(=O)N[C@@H]1CCCC[C@H]1C(=O)N[C@H](CC(=O)N[C@@H](CCC(=O)O)CC(=O)O)Cc1c[nH]c2ccccc12)NC(=O)C[C@H](Cc1ccccc1)NC(=O)[C@@H]1CCCC[C@H]1N
COC(=O)[C@@H]1C[C@H]1[C@@H](NC(=O)Oc1ccc(F)cc1)c1ccccc1
CCC/C=C(\CCC)C(NS(=O)(=O)c1cccs1)c1ccc(C(=O)OC)cc1 (stereo not given)
C#CCCCC(=O)Nc1ccccc1
CC(C)C[C@@H](CC(=O)N[C@@H](CCCN)CC(=O)N[C@@H]1CCCC[C@H]1C(=O)N[C@H](CC(=O)N[C@@H](CCC(=O)O)CC(=O)O)Cc1c[nH]c2ccccc12)NC(=O)[C@@H]1CCCC[C@H]1N
CCCC[C@H]1C[C@@H]1[C@@H]1N(P(=O)(c2ccccc2)c2ccccc2)C[C@@](O)(c2ccccc2)CC12CC2
CC(C)C[C@@H](CC(=O)N[C@@H](CCC(=O)O)CC(=O)O)NC(=O)[C@@H]1CCCC[C@H]1NC(=O)C[C@@H](NC(=O)C[C@H](Cc1c[nH]c2ccccc12)NC(=O)[C@@H]1CCCC[C@H]1N)C(C)C
Cc1c2c(nc3ccccc13)-c1cccc(=O)n1C2
CCC/C=C(\CCC)C(NS(=O)(=O)c1ccc(C(F)(F)F)cc1)c1ccccc1 (stereo not given)
CC(C)C[C@@H](CC(=O)N[C@@H](CCC(=O)O)CC(=O)O)NC(=O)[C@@H]1CNCC[C@H]1NC(=O)C[C@@H](NC(=O)C[C@H](Cc1c[nH]c2ccccc12)NC(=O)[C@@H]1CCCC[C@H]1N)C(C)C
C[C@@H](C(=O)NCc1ccc(S(C)(=O)=O)cc1)[C@@H]1C[C@@]1(C)[C@@H](NC(=O)OCc1ccccc1)c1ccccc1
C=C(CC1([C@@H](NP(=O)(c2ccccc2)c2ccccc2)[C@H]2C[C@@H]2CCCC)CC1)c1cccc(OC)c1
Cc1ccc(CNC(=O)[C@H]2C[C@@H]2[C@H](NP(=O)(c2ccccc2)c2ccccc2)c2ccccc2)c(F)c1F
CCC/C=C(\CCC)C(NC(=O)OCC(C)C)c1ccc(C(=O)OC)cc1 (stereo not given)
C[C@@H](C(=O)NCCc1c[nH]c2ccccc12)[C@H]1C[C@]1(C)[C@H](NC(=O)OCc1ccccc1)c1ccccc1
C[C@H](CO)NC(=O)[C@@H]1C[C@H]1[C@@H](NP(=O)(c1ccccc1)c1ccccc1)c1ccccc1
CCCC[C@@H]1C[C@H]1C(NC(=O)c1cccs1)c1ccc(Cl)cc1 (stereo not given in full)
CCC/C=C(\CCC)C(NC(=O)c1ccc(C(F)(F)F)cc1)c1ccccc1 (stereo not given)
